# Sfp inh: qHTS Assay for Inhibitors of Bacillus subtilis Sfp phosphopantetheinyl transferase (PPTase). 4'-phosphopantetheinyl transferase ffp (Bacillus subtilis), Q9F4F7. Biochemical Sfp PPTase activity, qHTS. Potency, µM, for the others: largest response in the series, negative = inhibition, most hits filed as inhibitors. 3.5% of 310,000 active. AID 1490, 2009;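 also: the enzyme is Sfp with the accession as filed and its product quenches rhodamine fluorescence; potency is read from the fitted curve at half-maximal effect; 0% = enzyme reaction without inhibitor and -100% = no enzyme wells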
#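 With Hepes-Na pH 7.6 buffer containing 10 mM MgCl2, Sfp (15 nM) modified BHQ-2-YbbR (12.5 uM) using rhodamine-CoA (5 uM). Two reads 30 minutes apart at 525/598 nm yielded each well's rate.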
# ELG1 repair inh: qHTS screen for small molecules that inhibit ELG1-dependent DNA repair in human embryonic kidney (HEK293T) cells expressing luciferase-tagged ELG1. Potency, µM (titrated, usually from 46.1 µM), for inactives: at the top dose activity change, negative = inhibition, hits mostly inhibitors. HEK293T ELG1-luciferase reporter, luminescence, 16 h; DNA damage induced by 5-fluorouridine. AID 504467, 2011. 2.3% of 330,000 active; also: potency is read from the fitted curve at half-maximal effect; nearly all actives have a fitted effect of over 55% in size
#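 Reporter activity after DNA damage by 5-fluorouridine is monitored. Compound-treated cells incubate 16 hr at 37 °C, then ONE-Glo is added for 30 min before luminescence reading.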
# Giardia kill: Small Molecules that selectively kill Giardia lamblia: qHTS. AID 540267, 2011. Giardia lamblia trophozoite viability. 0.15% of 340,000 active. activity change, % at 7.66 µM, hits read low; in the data active = activity change below about -80%; inconclusive = between about -30% and that limit;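 also: parasites exposed to compound for two days anaerobically before the ATP read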
#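 Giardia lamblia trophozoites (100 cells/well) were incubated with compounds for 48 h at 37 deg C under anaerobic conditions. Viability was read as ATP content by one-step luminescence after 15-30 min at room temperature.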
# Coupling enz: qHTS Assay for Inhibitors of Fructose-1,6-bisphosphate Aldolase from Giardia Lamblia: Coupling assay counterscreen | coupling enzyme system counterscreen, AmpLite Red fluorescence | activity change, negative = inhibition, % at 58.2 µM, hits read low | AID 2472, 2010 | 0.67% of 290,000 active; in the data active = activity change below about -30%
#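 Fluorescence at 525 nm excitation and 598 nm emission measured inhibition of the coupled detection system without aldolase. Compounds (at 57.5 uM final) were preincubated 10 min at room temperature with coupling enzyme reagent before a 20 min substrate/AmpLite Red step.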
# Active calls of the source: *; ? = inconclusive; . = no result shown; ! = not active in a repeat. In the library only some 5.5% were active in any assay of this set; here they are far more common. Unless noted, calls follow the shape of the dose curve; as a rule, active = well fitted curve in the direction sought with a large enough effect; inconclusive = small, poorly fitted or top-dose-only effect, or another doubt; inactive = no such curve, though single readings can be large; an effect the other way counts as inactive or inconclusive. Unless noted, % is scaled to controls: 0 for no effect and ±100 for the full control effect.
SMILES,Sfp inh,ELG1 repair inh,Giardia kill,Coupling enz
O=C(Cn1cnc2sc(-c3ccccc3)cc2c1=O)NCc1ccccc1,3.3%,8.7%,16.6,0.6
CC(NC(=O)c1ccc([N+](=O)[O-])o1)C12CC3CC(CC(C3)C1)C2 (stereo not given),-9.9%,6.1%,-86.5*,-2.7
CC(=O)c1sc2nsc(SCCN3CCCC3)c2c1N,39.8µM*,0.0%,13.5,0.3
C=CCC(=O)NC1CC(C)(C)Cc2c1cnn2-c1ccccc1C (stereo not given),20.8%,-0.6%,-6.1,-1.8
Cc1ccc2cc(NC(=O)c3ccc(C(C)(C)C)cc3)ccc2n1,79.4µM*,?,13.4,5.2
COc1ccc(Nc2cc(C)nc(NCc3ccccc3)n2)cc1,31.6µM*,18.3µM*,22.4,-1.6
N#C/C(=N/Nc1ccc(OC(F)(F)F)cc1)C(N)=S,?,?,1.1,3.0
Fc1ccc(Nc2nc(-c3ccncc3)nc3ccccc23)cc1,2.6%,2.31µM*,12.6,1.1
COCCNC(=S)NNc1cccc(C(=O)O)c1,7.08µM*,?,32.9,2.9
CCn1cc(CN2CCC(n3nccc3NC(=O)c3ccc4c(c3)OCO4)CC2)c(C)n1,12.6%,15.0%,3.7,.
Cc1sc(NC(=O)c2ccco2)c(CN2CCC(C)CC2)c1C,1.8%,-7.4%,1.9,-2.0
Cc1ccc(C(=O)Nc2ccc3c(c2)OCCO3)c(Cl)c1,-2.1%,?,-82.8*,-1.9
COc1ccc(-c2cc(C(=O)Nc3c(Cl)cc(Cl)cc3Cl)c3ccccc3n2)cc1OC,?,-4.5%,1.2,0.6
COc1ccc(N2C(=O)c3ccccc3NC2c2ccc(OC)c(COc3ccccc3F)c2)cc1 (stereo not given),.,.,-5.9,.
COc1ccc(C(=O)C(C)Oc2cccc(NC(=O)c3cccc([N+](=O)[O-])c3)c2)cc1 (stereo not given),7.9%,14.6µM*,36.3,0.3
c1ccc(Nc2nc(-c3ccc4c(c3)OCO4)nc3ccccc23)cc1,-9.4%,.,.,-5.1
CN1CCN(c2ncnc3ccc(-c4cccc(C#N)c4)cc23)CC1,11.1%,.,.,4.8
CC1=C[C@@H](O)CC(C)(C)[C@@H]1/C=C/C(C)=C/C=C/C(C)=C/C=C/C=C(C)/C=C/C=C(C)/C=C/C1=C(C)C[C@H](O)CC1(C)C,50.1µM*,.,.,.
O=C(NC1CC1)c1cccc(NC(=O)C2CCN(S(=O)(=O)c3cccc(C(F)(F)F)c3)CC2)c1,.,.,2.8,.
CCCCCC(=O)Nc1cc(N(C)C)nc2ccccc12,2.9%,-3.0%,7.5,-0.6
COc1ccc(OC)c(-n2c(-c3ccc(O)cc3O)n[nH]c2=S)c1,89.1µM*,?,2.6,-7.0
Cc1c(C)c2c(c(C)c1O)CC[C@@](C)(C(=O)O)O2,1.1%,.,.,-34.1*
Cc1c(C(=O)N2CCC(Cc3ccccc3)CC2)cccc1[N+](=O)[O-],3.3%,-0.8%,1.2,-7.1
O=Nc1ccc(O)c2ncccc12,?,?,-25.8,-34.7*!
CCCCOC(=O)c1ccc(NC(=S)NC(=O)c2c(Cl)cnn2C)cc1,79.4µM*,1.6%,1.2,1.9
SMILES,Sfp inh,ELG1 repair inh,Giardia kill,Coupling enz
O=[N+]([O-])c1ccc(Sc2cccc3cccnc23)cc1,1.4%,?,-1.6,-42.0*
Cc1ccc(C)c(S(=O)(=O)N2CCN(C(=O)CCC(=O)NCc3ccc(Cl)cc3Cl)CC2)c1,.,.,1.9,.
CCCCn1c(NC(C)=O)c(C#N)c2nc3ccccc3nc21,-5.9%,?,-4.3,-58.7*
CCCNc1c(NC(=O)C2CCC(C)CC2)c(=O)oc2ccccc12 (stereo not given),5.4%,-3.9%,-3.6,.
COc1cc2c(C#N)c(N3CCN(C)CC3)nc(N)c2c(N)n1,7.6%,3.2%,.,-13.3
CN(CC(=O)Nc1ccccc1Cl)C(=O)C1CSC2(C)CCC(=O)N12 (stereo not given),.,8.9%,-1.4,.
NC(=O)CC(NC(=O)c1ccc(Br)cc1)c1ccc(NC2CCCCCC2)c([N+](=O)[O-])c1 (stereo not given),0.7%,0.3%,-10.6,-0.6

# Screens (PubChem)
